Several values for one entry are separate records, joined by “and”; a condition that tells them apart may be missing. Equal values may be shown once. This is part of a sample that, as a whole, favours compounds with a hit. Of some 83,000 tested, about 20% had one in any assay.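 In brief: 96-well plates, 48 h treatment, single concentration, percent growth endpoint.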 Activity calls are given as the source filed them. How the source made its calls: active means growth percent below 10; inactive means the rest.
What was measured:
Assay in all cases: NCI-60 one-dose screen, 48 h (100 = growth as untreated, 0 = no growth, -100 = all killed)
DU-145 prostate = settings: 10 µM
K-562 leukemia = settings: 10 µM
MALME-3M melanoma = settings: 10 µM
MDA-MB-231 breast = settings: 10 µM
RXF 393 renal = settings: 10 µM
SF-268 CNS = settings: 10 µM
SF-295 CNS = settings: 10 µM
SF-539 CNS = settings: 10 µM
UACC-257 melanoma = settings: 10 µM
M14 melanoma = settings: 10 µM
HCT-15 colon = settings: 10 µM
SNB-75 CNS = settings: 10 µM
SNB-19 CNS = settings: 10 µM
PC-3 prostate = settings: 10 µM
SK-MEL-5 melanoma = settings: 10 µM
UACC-62 melanoma = system: UACC-62 melanoma
LOX IMVI melanoma = settings: 10 µM
SK-MEL-28 melanoma = settings: 10 µM
HT29 colon = settings: 10 µM
U251 CNS = settings: 10 µM

Measured: growth

CCN(CC)c1ccc2nc3ccc(=[N+](CC)CC)cc-3oc2c1
active: MALME-3M melanoma -48.6% | MDA-MB-231 breast -12.1% | SF-295 CNS 1.09% | UACC-257 melanoma -55.8% | M14 melanoma -34.1% | SNB-75 CNS 1.61% | SNB-19 CNS -1.56% | PC-3 prostate 4.1% | SK-MEL-5 melanoma -53.4% | UACC-62 melanoma; 10 µM unless noted -39.1% | LOX IMVI melanoma -22.7% | SK-MEL-28 melanoma 2.45%
inactive: DU-145 prostate 37.6% | K-562 leukemia 21% | RXF 393 renal 53.1% | SF-268 CNS 13.9% | SF-539 CNS 21.2% | HCT-15 colon 35.5%

CC(=O)OCC1=CC2OC(=O)C3=COC(OC4OC(CO)C(O)C(O)C4O)C1C32 (stereo unspecified)
inactive: UACC-62 melanoma; 10 µM 102% | UACC-62 melanoma; 100 µM 77.3% and 98.7%

CCC(C)(O)c1ccc(C)cc1 (stereo unspecified)
inactive: DU-145 prostate 106% | K-562 leukemia 116% | MALME-3M melanoma 119% | MDA-MB-231 breast 107% | RXF 393 renal 113% | SF-268 CNS 92.9% | SF-295 CNS 109% | SF-539 CNS 103% | UACC-257 melanoma 105% | HCT-15 colon 107% | HT29 colon 107% | SNB-75 CNS 91.7% | SNB-19 CNS 97.8% | U251 CNS 105% | PC-3 prostate 99.6% | UACC-62 melanoma; 10 µM unless noted 102% | LOX IMVI melanoma 106% | SK-MEL-28 melanoma 104%

COS(=O)(=O)c1ccc(Br)cc1
inactive: DU-145 prostate 102% | K-562 leukemia 136% | MALME-3M melanoma 119% | MDA-MB-231 breast 92.5% | RXF 393 renal 105% | SF-268 CNS 84.9% | SF-295 CNS 107% | SF-539 CNS 102% | UACC-257 melanoma 93% | HCT-15 colon 104% | SNB-75 CNS 89.4% | SNB-19 CNS 98.3% | U251 CNS 89% | PC-3 prostate 93.2% | SK-MEL-5 melanoma 104% | UACC-62 melanoma; 10 µM unless noted 85.5% | LOX IMVI melanoma 97.2% | SK-MEL-28 melanoma 98.4%

CCOc1ccccc1/C=N/Nc1nc2ccccc2o1
inactive: DU-145 prostate 110% | K-562 leukemia 95.7% | MALME-3M melanoma 97.5% | MDA-MB-231 breast 82.8% | RXF 393 renal 112% | SF-268 CNS 108% | SF-295 CNS 108% | SF-539 CNS 104% | UACC-257 melanoma 113% | HT29 colon 110% | SNB-75 CNS 83.9% | SNB-19 CNS 100% | U251 CNS 105% | PC-3 prostate 85.8% | SK-MEL-5 melanoma 97.7% | UACC-62 melanoma; 10 µM unless noted 82.6% | LOX IMVI melanoma 94.1% | SK-MEL-28 melanoma 100%

O=C1OC(=O)C2C1C1(Cl)C(Cl)=C(Cl)C2(Cl)C2C(=O)OC(=O)C21 (stereo unspecified)
inactive: DU-145 prostate 116% | K-562 leukemia 105% | MALME-3M melanoma 98.2% | MDA-MB-231 breast 122% | RXF 393 renal 100% | SF-268 CNS 105% | SF-295 CNS 105% | SF-539 CNS 98.8% | M14 melanoma 101% | HCT-15 colon 103% | HT29 colon 104% | SNB-75 CNS 89.1% | SNB-19 CNS 106% | U251 CNS 101% | PC-3 prostate 97.9% | SK-MEL-5 melanoma 103% | UACC-62 melanoma; 10 µM unless noted 102% | LOX IMVI melanoma 98.4% | SK-MEL-28 melanoma 107%

CCOC(=O)CCCS(C)(=O)=O
inactive: DU-145 prostate 117% | K-562 leukemia 113% | MALME-3M melanoma 105% | MDA-MB-231 breast 99% | RXF 393 renal 113% | SF-268 CNS 108% | SF-295 CNS 117% | SF-539 CNS 97.7% | UACC-257 melanoma 108% | HCT-15 colon 104% | HT29 colon 105% | SNB-75 CNS 86.2% | SNB-19 CNS 100% | U251 CNS 105% | PC-3 prostate 87.9% | UACC-62 melanoma; 10 µM unless noted 93.7% | LOX IMVI melanoma 98.8% | SK-MEL-28 melanoma 104%

COc1cccc(COC(=O)Nc2ccccc2)c1OC
inactive: DU-145 prostate 104% | K-562 leukemia 102% | MALME-3M melanoma 105% | MDA-MB-231 breast 104% | RXF 393 renal 95.8% | SF-268 CNS 114% | SF-295 CNS 88.5% | SF-539 CNS 107% | M14 melanoma 105% | HCT-15 colon 85.4% | HT29 colon 105% | SNB-75 CNS 84.1% | SNB-19 CNS 101% | PC-3 prostate 83.9% | SK-MEL-5 melanoma 98.2% | UACC-62 melanoma; 10 µM unless noted 94.4% | LOX IMVI melanoma 103% | SK-MEL-28 melanoma 102%

COc1ccc(C(O)c2ccccc2)cc1 (stereo unspecified)
inactive: DU-145 prostate 108% | K-562 leukemia 88.5% | MALME-3M melanoma 101% | MDA-MB-231 breast 95.5% | RXF 393 renal 111% | SF-268 CNS 93.8% | SF-295 CNS 102% | SF-539 CNS 102% | M14 melanoma 103% | HCT-15 colon 100% | HT29 colon 105% | SNB-75 CNS 96.1% | SNB-19 CNS 105% | U251 CNS 94.1% | SK-MEL-5 melanoma 99.3% | UACC-62 melanoma; 10 µM unless noted 95.3% | LOX IMVI melanoma 86.2% | SK-MEL-28 melanoma 105%

Cc1cc(C)c(N)c(S(=O)(=O)O)c1
inactive: DU-145 prostate 129% | K-562 leukemia 113% | MALME-3M melanoma 104% | MDA-MB-231 breast 97.8% | RXF 393 renal 133% | SF-268 CNS 115% | SF-295 CNS 104% | SF-539 CNS 84.4% | UACC-257 melanoma 122% | HCT-15 colon 100% | HT29 colon 103% | SNB-75 CNS 101% | SNB-19 CNS 96.5% | U251 CNS 98.2% | PC-3 prostate 96.6% | SK-MEL-5 melanoma 98.7% | UACC-62 melanoma; 10 µM unless noted 93.1% | LOX IMVI melanoma 93.9% | SK-MEL-28 melanoma 132%

— PubChem BioAssay (NCI)
